# Measured values published in PubChem BioAssay.
# The source made the active and inactive calls. Unless noted, no rule for the calls is given here.
# Assays:
# [1] = HepG2 liver cancer cell viability effects, profiling panel, resazurin fluorescence, 24 h, PK04 Diversity Set (AID 1172); details: higher = more signal
# [2] = basal S. cerevisiae growth modulation, no modifier, primary screen, OD600, strain BY4716, 24 h, basal condition (AID 1173); details: OD600, 24 h, higher = more signal, called active from +8 up or from −8 down
# [3] = MM1S myeloma cell viability, profiling panel, resazurin fluorescence, basal, 24 h, PK04 Diversity Set (AID 1174); details: higher = more signal, called active from +8 up or from −8 down;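 also: MM1S multiple myeloma cell line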
# [4] = molecular target: Dihydroorotate dehydrogenase (quinone), mitochondrial (Plasmodium falciparum (isolate 3D7)) (UniProt Q08210); test: PfDHODH enzyme inhibitors, primary screen, biochemical, C-terminal His tag, absorbance 600 nm (AID 1175); details: DCIP absorbance 600 nm, higher = more signal, called active from +8 up or from −8 down;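 also: recombinant parasite enzyme with a five histidine tag at its C terminus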
# Dihydroorotate dehydrogenase (quinone), mitochondrial (Plasmodium falciparum (isolate 3D7)), sequence (Q08210 whole entry, looked up): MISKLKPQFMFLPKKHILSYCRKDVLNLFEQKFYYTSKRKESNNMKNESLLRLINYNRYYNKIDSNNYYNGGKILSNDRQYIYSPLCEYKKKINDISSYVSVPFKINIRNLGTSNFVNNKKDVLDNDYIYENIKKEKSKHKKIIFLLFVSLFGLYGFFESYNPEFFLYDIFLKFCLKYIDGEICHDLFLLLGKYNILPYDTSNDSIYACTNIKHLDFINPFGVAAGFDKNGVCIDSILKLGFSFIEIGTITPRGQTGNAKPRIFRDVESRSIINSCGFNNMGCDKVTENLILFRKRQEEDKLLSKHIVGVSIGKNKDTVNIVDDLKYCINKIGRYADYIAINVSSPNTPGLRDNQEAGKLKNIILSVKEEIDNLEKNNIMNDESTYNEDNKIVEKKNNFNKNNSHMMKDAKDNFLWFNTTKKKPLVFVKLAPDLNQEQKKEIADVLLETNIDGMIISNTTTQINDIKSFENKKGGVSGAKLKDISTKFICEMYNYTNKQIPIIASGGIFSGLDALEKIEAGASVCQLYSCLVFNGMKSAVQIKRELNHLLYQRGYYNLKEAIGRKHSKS
# [5] = P. aeruginosa biofilm formation inhibitors, primary screen, strain PAO1, LB-PBS medium, absorbance 600 nm (AID 1176); details: P. aeruginosa PAO1 growth/biofilm, A600, 12 h; higher = more signal
# [6] = S. cerevisiae RM11-1a growth modifiers, primary screen, strain RM11-1a, OD600, basal, 24 h (AID 1177); details: OD600, 24 h, higher = more signal, called active from +8 up or from −8 down;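 also: cultures grown under basal conditions with no added stressor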
# [7] = E. coli acrAB mutant growth effects, primary screen, E. coli filamentation inducers, strain DRC39, OD650, 24 h (AID 1178); details: higher = more signal, called active from +8 up or from −8 down;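 also: growth measured as culture turbidity by optical density at 650 nm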
# [8] = E. coli acrAB mutant growth effects, primary screen, E. coli filamentation inducers, strain DRC39, OD650, 48 h (AID 1179);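 also: screen aims at cell division blockers that make cells filament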; details: E. coli DRC39 delta-acrAB growth, higher = more signal, called active from +8 up or from −8 down
# [9] = RPMI8226 myeloma cell viability, profiling panel, resazurin fluorescence, basal, 24 h, PK04 Diversity Set (AID 1180); details: higher = more signal;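 also: RPMI8826 multiple myeloma cell line at 5000 cells per well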
# [10] = molecular target: E3 ubiquitin-protein ligase XIAP (Homo sapiens) (UniProt P98170); test: XIAP binders, primary screen, biophysical, small-molecule microarray, fluorescence 635 nm (AID 1181); details: small-molecule microarray binding, higher = more signal;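 also: score merges 667 nm emission and signal to noise over triplicate slides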
# E3 ubiquitin-protein ligase XIAP (Homo sapiens), sequence (P98170 whole entry, looked up): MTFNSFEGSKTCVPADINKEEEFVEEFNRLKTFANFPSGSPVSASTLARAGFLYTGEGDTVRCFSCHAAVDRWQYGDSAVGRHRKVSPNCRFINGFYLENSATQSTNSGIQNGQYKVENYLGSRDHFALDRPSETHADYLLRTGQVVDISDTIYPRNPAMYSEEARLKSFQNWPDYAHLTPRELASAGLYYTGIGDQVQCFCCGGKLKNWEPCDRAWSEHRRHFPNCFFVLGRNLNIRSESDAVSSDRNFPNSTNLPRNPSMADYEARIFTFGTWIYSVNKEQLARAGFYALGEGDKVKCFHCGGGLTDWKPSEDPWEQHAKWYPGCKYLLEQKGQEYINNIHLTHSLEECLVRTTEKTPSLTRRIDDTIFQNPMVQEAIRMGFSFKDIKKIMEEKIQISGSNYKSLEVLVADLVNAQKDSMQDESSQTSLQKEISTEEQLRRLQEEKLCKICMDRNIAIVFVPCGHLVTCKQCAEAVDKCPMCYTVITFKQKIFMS
# [11] = system: XIP peptide (Xip251-270) binding; test: small-molecule binders of XIP peptide, primary screen, biochemical, small-molecule microarray, fluorescence 635/667 nm, 0.1 µg/mL protein (AID 1182); details: fluorescent protein binding, 635 nm, higher = more signal, called active from +8 up or from −8 down
# XIP peptide (Xip251-270) = test: small-molecule binders of XIP peptide, primary screen, biochemical, small-molecule microarray, fluorescence 635/667 nm, 0.5 µg/mL protein (AID 1183); details: small-molecule microarray binding, fluorescence 635 nm; higher = more signal
# [12] = Plasmodium falciparum growth inhibition, primary screen, strain 3D7, DAPI fluorescence, 100 nL (AID 1184);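 also: parasites grown inside human red blood cells in medium with human serum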; details: P. falciparum 3D7 growth, 3 d, higher = more signal
# [13] = molecular target: Homeobox protein Hox-A13 (Mus musculus) (UniProt Q62424); test: inhibitors of HoxA13-DNA binding, primary screen, biochemical, fluorescence polarization, labeled oligonucleotide (AID 1185); details: 15 min, higher = more signal, called active from +8 up or from −8 down
# Homeobox protein Hox-A13 (Mus musculus), sequence (Q62424 whole entry, looked up): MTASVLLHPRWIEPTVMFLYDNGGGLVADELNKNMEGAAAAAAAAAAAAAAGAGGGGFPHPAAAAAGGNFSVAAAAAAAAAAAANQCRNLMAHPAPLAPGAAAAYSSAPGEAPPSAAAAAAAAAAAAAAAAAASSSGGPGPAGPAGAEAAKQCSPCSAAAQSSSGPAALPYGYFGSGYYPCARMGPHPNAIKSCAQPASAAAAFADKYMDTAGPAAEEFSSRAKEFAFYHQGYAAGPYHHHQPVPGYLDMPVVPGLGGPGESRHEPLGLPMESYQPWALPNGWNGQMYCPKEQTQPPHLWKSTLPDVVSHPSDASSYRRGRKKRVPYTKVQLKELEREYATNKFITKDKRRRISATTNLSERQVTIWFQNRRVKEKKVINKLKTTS
# [14] = inhibitors of hydroxyurea-induced Chk1 phosphorylation, primary screen, imaging, HeLa, phospho-Chk1 antibody, percent positive cells (AID 1186); details: hydroxyurea-induced phospho-Chk1 immunofluorescence imaging, higher = more signal
# [15] = inhibitors of hydroxyurea-induced Chk1 phosphorylation, primary screen, imaging, HeLa, phospho-Chk1 nuclear intensity (AID 1187); details: hydroxyurea-induced phospho-Chk1 immunofluorescence imaging, higher = more signal
SMILES,z-score [1],z-score [2],z-score [3],composite z-score [4],z-score [5],z-score [6],z-score [7],z-score [8],z-score [9],composite z-score [10],composite z-score [11],composite z-score (XIP peptide (Xip251-270)),z-score [12],z-score [13],z-score [14],z-score [15]
CC1CC/C=C\[C@H]2OC34C=CCN(Cn5nnc6ccccc65)C(=O)[C@H]3N(CCCCCO)C(=O)[C@@H]4C2C(=O)O1 (some centres undefined),0.786,0.0153 (inactive),-0.88 (inactive),0.374 (inactive),0.193 (inactive),0.0538 (inactive),0.67 (inactive),0.434 (inactive),0.796,-0.148,-0.369 (inactive),-0.745,-0.585,-3.77 (inactive),-0.749 (inactive),-0.2 (inactive)
CC(C)[Si](C#CCCCC#N)(O[C@H](c1ccccc1)c1cn(Cc2cccc(Cl)c2)nn1)C(C)C,0.36,-0.718 (inactive),0.109 (inactive),0.369 (inactive),1.25 (inactive),-0.358 (inactive),-0.0251 (inactive),-0.203 (inactive),-0.701,0.149,-0.186 (inactive),0.605,-1.06,-0.527 (inactive),-0.628 (inactive),-0.968 (inactive)
C=CCN(Cc1ccccc1)C(=O)C(c1cccs1)N(C(=O)/C=C\C(=O)O)c1ccc(CCOCCO)cc1 (centres undefined),-0.552,0.25 (inactive),0.222 (inactive),-1.54 (inactive),0.742 (inactive),-1.18 (inactive),0.368 (inactive),0.651 (inactive),0.424,-0.249,-0.524 (inactive),0.625,0.155,0.12 (inactive),-1.25 (inactive),-0.565 (inactive)
Cc1ccc(C2C3C(=O)CC4C(=O)N(c5ccccc5)C(=O)C4C3CN2S(=O)(=O)c2ccc(C)cc2)cc1 (centres undefined),-0.419,1.05 (inactive),-0.936 (inactive),-0.274 (inactive),0.201 (inactive),1.24 (inactive),-0.478 (inactive),0.384 (inactive),-0.82,-0.173,0.053 (inactive),0.785,0.395,-3.61 (inactive),0.951 (inactive),1 (inactive)
Cc1ccc(S[C@]2(C(=O)O)CC(=O)N(C(C)C)[C@@H]2c2ccc(CO)cc2)cc1,0.0469,-1.45 (inactive),0.359 (inactive),-0.896 (inactive),1.02 (inactive),-1.33 (inactive),1.44 (inactive),1.93 (inactive),0.376,-0.0962,0.402 (inactive),0.216,0.252,-0.292 (inactive),-0.696 (inactive),-0.558 (inactive)
COC(=O)[C@@]1(Cc2ccccc2)[C@H]2c3cc(C(=O)N4CCCC4)n(Cc4ccc(O)c(OC)c4)c3C[C@H]2CN1C(=O)c1ccccc1,-1.82,1.93 (inactive),-0.948 (inactive),0.05 (inactive),0.675 (inactive),1.8 (inactive),-1.12 (inactive),-0.697 (inactive),-2.74,0.224,0.469 (inactive),-0.333,-1.32,-4.6 (inactive),1.13 (inactive),0.678 (inactive)
COc1ccc([Si](C)(C)[C@H]2[C@H](CC(=O)N3CCC[C@H]3CO)O[C@@]3(C(=O)N(Cc4cccc(N5CCOC5=O)c4)c4ccccc43)[C@@H]2C)cc1,0.22,-0.338 (inactive),-0.133 (inactive),-3.32 (inactive),-0.249 (inactive),0.177 (inactive),0.181 (inactive),-0.109 (inactive),-0.699,-0.0839,0.991 (inactive),0.672,-1.42,-4.71 (inactive),0.835 (inactive),0.936 (inactive)
C=C[C@H](C)[C@@H](OC(=O)Nc1ccc(SC)cc1)c1ccc(O)c2ccccc12,-0.752,-18.2 (active),-3.78 (inactive),-1.84 (inactive),0.908 (inactive),-5.28 (inactive),-0.33 (inactive),-0.638 (inactive),-3,-0.258,0.68 (inactive),0.248,-0.127,-4.35 (inactive),1.16 (inactive),0.893 (inactive)
C=CCN1Cc2ccccc2[C@@H]2OC(c3ccc(OCCCO)cc3)=N[C@]2(CCS(=O)(=O)c2ccccc2)C1=O,0.277,1.28 (inactive),-0.751 (inactive),0.651 (inactive),1.4 (inactive),1.38 (inactive),0.61 (inactive),0.713 (inactive),-0.764,-0.123,0.3 (inactive),0.799,-2.3,-2.43 (inactive),-0.386 (inactive),-0.386 (inactive)
